Among the data in PubChem BioAssay (NCI) are growth values, retold here.

Some test systems named below: HCT-15 colon; HT29 colon; SNB-75 CNS; SNB-19 CNS; U251 CNS; PC-3 prostate; SK-MEL-5 melanoma; UACC-62 melanoma; LOX IMVI melanoma; SK-MEL-28 melanoma; SK-MEL-2 melanoma; EKVX NSCLC; SN12C renal; UO-31 renal; TK-10 renal; ACHN renal; CAKI-1 renal; A498 renal; MOLT-4 leukemia; CCRF-CEM leukemia.
Holding throughout (test): NCI-60 one-dose screen, 48 h (100 = growth as untreated, 0 = no growth, -100 = all killed)
Details in all cases: 10 µM unless noted

Each structure is given as a SMILES string. Compounds without any hit were thinned out: in the full panel of roughly 83,000, 20% have a hit.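 Each cell line was grown in a 96-well plate and treated with one concentration of compound for 48 hours. Values below 10 were considered active.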 Values without a mark were called inactive. The source made the active and inactive calls.

For the molecule `Cn1nnnc1-c1ccc(N)cc1`, the growth was 98.9% in the assay with HCT-15 colon; 95% in the assay on HT29 colon; 88.4% in the assay on SNB-75 CNS; 105% in the assay on SNB-19 CNS; 100% with U251 CNS; 93.9% in the assay with PC-3 prostate. The growth in the assay on SK-MEL-5 melanoma was 102%; with UACC-62 melanoma, 99.7%; in the assay with LOX IMVI melanoma, 95.1%; in the assay with SK-MEL-28 melanoma it was 103%; with SK-MEL-2 melanoma, 89%; with EKVX NSCLC, 93.8%. Further, the growth in the assay on SN12C renal is 110%; in the assay with UO-31 renal, 79%; with TK-10 renal, 97.3%; in the assay with ACHN renal, 98.7%; in the assay on CAKI-1 renal it was 93.2%; in the assay with A498 renal, 108%. Further, the growth with MOLT-4 leukemia is 92.5%.

As to `O=C(/C=C/C12c3ccccc3C(c3ccccc31)C1C(=O)N(c3ccccc3)C(=O)C12)c1ccc(Cl)cc1` (configuration not stated), the growth in the assay on HCT-15 colon is -0.519% (active); with HT29 colon it was 8.4% (active); in the assay with SNB-75 CNS, 72.1%; with SNB-19 CNS, 39.4%; with U251 CNS it was 19.8%; in the assay on PC-3 prostate, 22.3%. Besides, the growth in the assay with SK-MEL-5 melanoma is -55.2% (active); in the assay with UACC-62 melanoma, 5.42% (active); with LOX IMVI melanoma, -81.1% (active); in the assay with SK-MEL-28 melanoma, 4.17% (active); in the assay with SK-MEL-2 melanoma, 22.3%; with EKVX NSCLC it was 22.9%. For the same molecule, the growth is 19.9% in the assay on SN12C renal; -37.1% (active) in the assay with UO-31 renal; 42.8% in the assay with TK-10 renal; -36.2% (active) in the assay on ACHN renal; 54.2% with CAKI-1 renal; 13% with CCRF-CEM leukemia. Also, the growth in the assay with MOLT-4 leukemia is 11.9%.

As for `CSc1ccc(Cl)c(C(=O)Nc2sccc2C(N)=O)c1`, the growth in the assay on HCT-15 colon is 98.8%; with HT29 colon it was 118%; in the assay on SNB-75 CNS, 105%; in the assay on SNB-19 CNS, 80.6%; with U251 CNS, 94.3%; in the assay on PC-3 prostate, 83.8%. Further, the growth with SK-MEL-5 melanoma was 95%; in the assay on UACC-62 melanoma it was 81.1%; with LOX IMVI melanoma, 100%; in the assay on SK-MEL-28 melanoma, 102%; in the assay with SK-MEL-2 melanoma, 92.7%; in the assay on EKVX NSCLC, 108%. The growth was 93.6% in the assay with SN12C renal; 80.6% in the assay with UO-31 renal; 158% in the assay on TK-10 renal; 102% in the assay on ACHN renal; 112% in the assay on CAKI-1 renal; 94.2% in the assay with A498 renal. For the same molecule, the growth in the assay with MOLT-4 leukemia was 125%.

As for `COc1cc(-c2ccc(-c3ccc(C(=N)N)nc3)s2)cc(OC)c1OC`, the growth in the assay on HCT-15 colon was 21.4%; in the assay on HT29 colon, 14.2%; with SNB-75 CNS, 68.5%; in the assay with SNB-19 CNS, 65.2%; in the assay with U251 CNS, 28.9%; with PC-3 prostate, 54.7%. Besides, the growth is 37.6% in the assay with SK-MEL-5 melanoma; 59.5% in the assay on UACC-62 melanoma; -14.3% (active) in the assay with LOX IMVI melanoma; 59.3% in the assay on SK-MEL-28 melanoma; 89.3% in the assay with SK-MEL-2 melanoma; 89.9% with EKVX NSCLC. In addition, the growth is 66.6% in the assay on SN12C renal; 70.5% with UO-31 renal; 102% in the assay on TK-10 renal; 47.1% in the assay with ACHN renal; 95.9% with CAKI-1 renal; 10.9% with CCRF-CEM leukemia. Moreover, the growth in the assay with MOLT-4 leukemia is 23.8%.

Consider `Cc1nn(-c2ccccc2)c2c1C(c1ccc([N+](=O)[O-])cc1)C(C#N)=C(N)O2` (configuration not stated), for which the growth in the assay on HCT-15 colon was 106%; with HT29 colon, 105%; in the assay on SNB-75 CNS, 87.7%; in the assay with SNB-19 CNS, 102%; in the assay on U251 CNS, 110%; in the assay on PC-3 prostate, 102%. Moreover, the growth is 122% with SK-MEL-5 melanoma; 96.1% in the assay on UACC-62 melanoma; 101% with LOX IMVI melanoma; 116% in the assay on SK-MEL-28 melanoma; 123% in the assay on SK-MEL-2 melanoma; 115% in the assay with EKVX NSCLC. Moreover, the growth was 101% in the assay on SN12C renal; 70.4% with UO-31 renal; 141% in the assay with TK-10 renal; 108% in the assay on ACHN renal; 115% with CAKI-1 renal; 111% in the assay on A498 renal. The growth in the assay on MOLT-4 leukemia is 101%.

Regarding `N=C(N)c1ccc(-c2ccc(-c3ccc(Cl)c(Cl)c3)o2)nc1`, the growth with HCT-15 colon was 17.2%; in the assay with HT29 colon, -39.8% (active); in the assay with SNB-75 CNS, 97.8%; in the assay on SNB-19 CNS it was 6.96% (active); in the assay on U251 CNS it was -57.1% (active); in the assay with PC-3 prostate, 64.5%. Also, the growth is 92.4% with SK-MEL-5 melanoma; 103% with UACC-62 melanoma; -74.7% (active) with LOX IMVI melanoma; 99.6% with SK-MEL-28 melanoma; 108% with SK-MEL-2 melanoma; 97.3% with EKVX NSCLC. Besides, the growth is -72.8% (active) in the assay with SN12C renal; -92% (active) in the assay on UO-31 renal; 116% in the assay with TK-10 renal; -86.9% (active) with ACHN renal; 87.1% in the assay with CAKI-1 renal; 2.34% (active) in the assay on CCRF-CEM leukemia. In addition, in the assay on MOLT-4 leukemia, the growth is 9.85% (active).

As for `Cc1[nH]c(-c2nc3ccccc3[nH]2)c(C)c1C(=O)N1CCOCC1`, the growth in the assay with HCT-15 colon is 95.5%; in the assay on HT29 colon, 98.3%; in the assay with SNB-75 CNS it was 87.8%; with SNB-19 CNS, 88.7%; in the assay on U251 CNS it was 100%; with PC-3 prostate it was 98.8%. Moreover, the growth with SK-MEL-5 melanoma was 98.8%; with UACC-62 melanoma, 90%; in the assay on LOX IMVI melanoma it was 97.4%; in the assay with SK-MEL-28 melanoma, 105%; in the assay on SK-MEL-2 melanoma, 99.6%; in the assay with EKVX NSCLC it was 91.2%. Also, the growth was 86.8% with SN12C renal; 82.2% in the assay with UO-31 renal; 106% in the assay on TK-10 renal; 98.3% in the assay on ACHN renal; 101% in the assay on CAKI-1 renal; 112% with CCRF-CEM leukemia. Further, the growth in the assay on MOLT-4 leukemia is 105%.

Turning to `C=C1C(=O)O[C@H]2[C@H]1CC/C(Cn1cc(CNCCc3c[nH]c4ccccc34)nn1)=C\CC[C@@]1(C)O[C@@H]21`, the growth in the assay with HCT-15 colon was 102%; with HT29 colon it was 61.2%; in the assay on SNB-75 CNS, 79.8%; in the assay on SNB-19 CNS, 98.3%; in the assay on U251 CNS it was 92.8%; with PC-3 prostate, 94.1%. The growth in the assay with SK-MEL-5 melanoma was 96.5%; with UACC-62 melanoma, 84.7%; with LOX IMVI melanoma it was 94%; in the assay on SK-MEL-28 melanoma, 89%; with SK-MEL-2 melanoma it was 61.4%; with EKVX NSCLC, 97.2%. The growth in the assay on SN12C renal is 95%; with UO-31 renal, 80.7%; in the assay on TK-10 renal, 94.9%; in the assay with ACHN renal, 87.4%; with CAKI-1 renal, 91.3%; with A498 renal, 103%. Moreover, in the assay on MOLT-4 leukemia, the growth is 77.6%.
